Measurements: PubChem BioAssay (NCI)
Compounds without any hit were thinned out: in the full panel of roughly 79,000, 15% have a hit. Activity calls are given as the source filed them. No stated cut-off is given here; in the data, active means growth inhibition above about 70%; inactive means the rest. Where a SMILES comes first, the peptide text is derived from it. [ ]: non-standard residue; d: D form. The star is where a group is joined. NMeAc5c = CNC1(C(=O)O)CCCC1; Boc = CC(C)(C)OC(=O)*; OBn = c1ccc(CO*)cc1

Experiments:
[1] = NCI Yeast Anticancer Drug Screen. Data for the rad50 strain (AID 155);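 further: 0% = growth of vehicle-only cultures of the same strain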; conditions: S. cerevisiae rad50 strain growth inhibition; at 50.0 µM; active compounds read high
In short: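 Readout: growth inhibition relative to vehicle-treated cultures. Compound exposure was carried out in a genetically defined yeast strain deficient in DNA damage repair.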

[2] = NCI Yeast Anticancer Drug Screen. Data for the mec2-1 strain (AID 157); conditions: S. cerevisiae mec2-1 strain, at 50.0 µM, active compounds read high
In short: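 Growth inhibition is read against vehicle-treated controls after compound exposure of the mec2-1 yeast strain, which is defective in DNA damage repair or cell cycle control.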

[3] = NCI Yeast Anticancer Drug Screen. Data for the sgs1 mgt1 strain (AID 161);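 further: 0% = growth of cultures given vehicle only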; conditions: S. cerevisiae sgs1 mgt1 strain, at 50.0 µM, active compounds read high
In short: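 Yeast cells carrying a defined DNA-repair defect were exposed to test compounds. Growth inhibition was measured relative to vehicle-treated controls.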

[4] = NCI Yeast Anticancer Drug Screen. Data for the cln2 rad14 strain (AID 165);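 further: 0% = growth equal to vehicle treated cultures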; conditions: S. cerevisiae cln2 rad14 strain, at 50.0 µM, active compounds read high
In short: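 Growth inhibition, relative to vehicle-treated controls, is the read-out. The test organism is a yeast strain with defined genetic alterations, cln2 rad14.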

[5] = NCI Yeast Anticancer Drug Screen. Data for the bub3 strain (AID 167); conditions: S. cerevisiae bub3 mutant strain, at 50.0 µM, active compounds read high
In short: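 Readout: yeast growth inhibition, expressed relative to vehicle-only wells. The test organism is a mutant strain from a panel with lesions in DNA repair or checkpoint genes.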

[6] = NCI Yeast Anticancer Drug Screen. Data for the mlh1 rad18 strain (AID 175); conditions: S. cerevisiae mlh1 rad18 strain growth inhibition; at 50.0 µM; active compounds read high
In short: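 Cells of a genetically altered yeast strain, deficient in DNA damage repair, were treated with compound. Their growth was then compared with that of vehicle-treated cultures to give inhibition.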

Measured: growth inhibition

CN(C(=O)C(Cc1ccccc1)NC(=O)OC(C)(C)C)C1(C(=O)NC(Cc2ccccc2)C(=O)OCc2ccccc2)CCCC1 (stereo not drawn) (Boc-Phe-[NMeAc5c]-Phe-OBn; configuration not given here)
inactive: [1] -3.35% | [2] 15.6% | [3] -4.5% | [4] 11.8% | [5] 8.6% | [6] 13.6%

CCN(CC)C1Oc2cc3c(cc2C(c2cccc(OC)c2OC)C1C)OCO3 (centres undefined)
inactive: [1] 28.4% | [2] 28.8% | [3] 46.5% | [4] 41.7% | [5] 41.9% | [6] 63.3%

Cc1ccccc1C(O)(c1nccn1C)c1nccn1C
inactive: [1] 8.75% | [2] 5.5% | [3] 19.9% | [4] 9.55% | [5] 18.2% | [6] 37.3%

COC(=O)c1ccc(SCCC(=O)CNc2nc(N)nc(N)c2[N+](=O)[O-])cc1
inactive: [1] 32.1% | [2] -13.3% | [3] 17.6% | [4] 22.3% | [5] -0.2% | [6] 3.15%

OC1CSCCSCCCSCCSC1
inactive: [1] 34.1% | [2] 22.4% | [3] 44.5% | [4] 15.5% | [5] 35.1% | [6] 40.4%

CC(=O)N1CN2C(=O)CCC2c2cc(C)ccc21 (centres undefined)
inactive: [1] 10.1% | [2] 14.9% | [3] -2.65% | [4] 7.8% | [5] 0.95% | [6] -57.4%

NC(=O)c1ccc[n+](CC(=O)Nc2ccccc2)c1
inactive: [1] -5.6% | [2] 0.65% | [3] 6.45% | [4] -30.6% | [5] 1.95% | [6] 3.8%

CCOC(=O)C(C(=O)OCC)C(NC(=O)Nc1cc(C(F)(F)F)ccc1OC)(C(F)(F)F)C(F)(F)F
inactive: [1] 23.1% | [2] 11.6% | [3] 11.4% | [4] 3.45% | [5] 21.6% | [6] 24.8%

CC(C)(C)N=C1CC(C)(C)c2ccccc2C(=Nc2ccccc2)S1
inactive: [1] 23.2% | [2] 9.55% | [3] 24.8% | [4] 24.1% | [5] 8.3% | [6] 15.3%

O=C(c1ccccc1)N(Cc1ccccc1)Cc1ccccc1
inactive: [1] 1% | [2] 35.1% | [3] 26.4% | [4] -34.2% | [5] 41% | [6] 28.2%

O=C(O)CCc1c[nH]c(=S)[nH]1
inactive: [1] 10% | [2] 3.75% | [3] -5.85% | [4] -11.6% | [5] -1.7% | [6] -1.7%

COc1ccc(OC)c(NC(=O)C(=O)C(C(=O)c2ccccc2F)C2OC(=O)c3ccccc32)c1 (centres undefined)
inactive: [1] -15.6% | [2] -20.2% | [3] -27.9% | [4] -15.8% | [5] -60.2% | [6] -41.2%

N#C/C(=C\c1cc(F)cc(F)c1)c1ccccn1
inactive: [1] 9.7% | [2] -0.95% | [3] 0.65% | [4] 3.25% | [5] 3.2% | [6] 30.2%

O=C(c1ccc(F)cc1)c1ccc2ccccc2c1
inactive: [1] 8.75% | [2] -1.3% | [3] -3.35% | [4] 10.7% | [5] 2% | [6] 5%

Cc1cnccc1P(=O)(O)O
inactive: [1] 13.7% | [2] -4.8% | [3] 6.7% | [4] -21.7% | [5] -3.55% | [6] 5.65%

O=C(N/N=C\c1ccc(Cl)c(Cl)c1)c1ccncc1
inactive: [1] -6.65% | [2] -1% | [3] -3.05% | [4] 5.4% | [5] -1.75% | [6] -5.7%

Cc1cc2c(CC(=O)O)[nH]nc2c(C(=O)O)c1C
inactive: [1] 1.4% | [2] -10.4% | [3] -13.2% | [4] 4.8% | [5] 8.25% | [6] -0.55%

Nc1ccn(CC(=O)c2ccc(Cl)s2)c(=O)n1
inactive: [1] -1% | [2] 10.8% | [3] 6.9% | [4] -5.1% | [5] 2.15% | [6] 6.3%

CC(=O)OCC1OC(n2c(C)cc(C)c(C#N)c2=S)C(OC(C)=O)C(OC(C)=O)C1OC(C)=O (centres undefined)
inactive: [1] 21.2% | [2] 16.6% | [3] -5.35% | [4] -14.9% | [5] -6.05% | [6] 32.4%

CCN(CC)C(=S)N1C(=O)C2C3CCC(O3)C2C1=O (centres undefined)
inactive: [1] 19.1% | [2] 11.9% | [3] 13.2% | [4] 6.75% | [5] 28.2% | [6] -11.2%

N#Cc1nc(CC(=O)c2ccncc2)c(CC(=O)c2ccncc2)nc1C#N
inactive: [1] 8% | [2] 11.9% | [3] 35.9% | [4] 13.5% | [5] -10.9% | [6] 53.1%

CN(C)c1ccc(/C=C(\C#N)c2ccc(F)cc2F)cc1
inactive: [1] 0.4% | [2] -2.75% | [3] -3.4% | [4] -9.05% | [5] -5.25% | [6] -23.9%

CN(C)c1ccc2c(N(C)C)cc(N(C)C)[n+](C)c2c1
inactive: [1] 7.8% | [2] -23.1% | [3] -12.8% | [4] 15.2% | [5] -2% | [6] -22.4%

CC1CC=CCC1C1OCCO1 (centres undefined)
inactive: [1] 3.95% | [2] 1.6% | [3] 3.45% | [4] 10.2% | [5] 16.4% | [6] -2.7%

NC(CC(=O)N/C=N/C(=O)O)C(=O)O (centres undefined)
inactive: [1] -5.85% | [2] 5.45% | [3] -17.2% | [4] 4.4% | [5] 6.45% | [6] -7.75%

Cc1c([N+](=O)[O-])ccn1C
inactive: [1] -1.55% | [2] 10.9% | [3] -5.7% | [4] 9.25% | [5] 7.2% | [6] -3.7%

COC(=O)C1(NC(=O)C2(N3C(=O)c4ccccc4C3=O)CCCC2)CCCC1
inactive: [1] -7.95% | [2] -0.95% | [3] -12.7% | [4] -9.45% | [5] -17.9% | [6] 1.6%

O=c1[nH]n2c(=O)cc[nH]c2c1-c1nnns1
inactive: [1] -15.8% | [2] -2.95% | [3] -36.1% | [4] 9.65% | [5] -21.1% | [6] -25.2%

CC1Cn2c(nnc2-c2ccccc2O)S1 (centres undefined)
inactive: [1] -14.1% | [2] 0.6% | [3] -3.25% | [4] -2.95% | [5] -15.3% | [6] -12.6%

CCC1=C(CC2NCCc3ccccc32)CC2c3cc(OC)c(OC)cc3CCN2C1 (centres undefined)
inactive: [1] -9.9% | [2] -12.1% | [3] -14.7% | [4] 3.9% | [5] -28% | [6] -11.1%

Cc1cc(=O)[nH]c(Nc2nc3cc(C)c(C)cc3[nH]2)n1
inactive: [1] 9.6% | [2] -4.9% | [3] 2.05% | [4] 9.2% | [5] -8.2% | [6] -8.4%

CC(C)CCC[C@@H](C)[C@H]1CC[C@H]2[C@@H]3CC=C4C[C@@H](OC(=O)c5cccc6c(=O)c7ccccc7[nH]c56)CC[C@]4(C)[C@H]3CC[C@]12C
inactive: [1] 12.8% | [2] 16.1% | [3] 3.3% | [4] -4.95% | [5] -3.8% | [6] -28.9%

CCc1cccc[n+]1CC(=O)c1ccccc1
inactive: [1] -23.5% | [2] 5.85% | [3] -0.85% | [4] -41.8% | [5] 39.7% | [6] 12%

Cc1ccc(-c2n[nH]c(=O)n2N)cc1
inactive: [1] 3.5% | [2] -23% | [3] 0.85% | [4] 5.45% | [5] 0.45% | [6] 7.25%

CCOC1OC(C(O)CO)C(O)C(O)C1O (centres undefined)
inactive: [1] 4.6% | [2] -8.7% | [3] -1.9% | [4] -56.4% | [5] -7.9% | [6] -0.6%

N#CC(C#N)=CN1CCCCC1
inactive: [1] -16.2% | [2] -4.65% | [3] -12.1% | [4] 17.6% | [5] -6.35% | [6] -17.8%

NS(=O)(=O)c1nc(S(=O)(=O)O)c2[nH]cnc2n1
inactive: [1] 3.7% | [2] -0.35% | [3] -6.75% | [4] -4.2% | [5] -45.3% | [6] 14.2%

CC(O)CNCc1ccc(N(C)C)cc1 (centres undefined)
inactive: [1] -15.8% | [2] 0.4% | [3] 6.8% | [4] -8.85% | [5] -4.65% | [6] 13.7%

CC(C)NC(=O)OCc1c(COC(=O)NC(C)C)c(S(=O)c2ccccc2)n2c1CCC2 (centres undefined)
inactive: [1] 12.6% | [2] 5.3% | [3] 9.05% | [4] -27.1% | [5] 18.6% | [6] -6.4%
